Data published in PubChem BioAssay (Tox21).
Results filed as inconclusive are left out. A number with no mark means an inactive call. Activity calls are given as the source filed them. Calls come from the whole dose curve; as a rule, active = well fitted inhibition curve with a large enough effect in the repeat runs; inconclusive = weak or mixed curves; inactive = no such curve, though single readings can be large or run the other way.

molecular target: Cytochrome P450 1A2 (Homo sapiens) (UniProt P05177); assay: Cytochrome P450 Family 1 Subfamily A Member 2 (CYP1A2) small molecule antagonists: luciferase reporter qHTS assay (AID 1671199); conditions: P450-Glo CYP1A2 enzyme, luciferin luminescence, 1 h; series mostly up to 115 µM; activity change, negative = inhibition: at the top concentration; note: nearly all actives have a fitted effect of over 50% in size
Text: National Center for Advancing Translational Sciences [NCATS]
U.S. Environmental Protection Agency [EPA]
National Institutes of Environmental Health Sciences [NIEHS]
National Toxicology Program [NTP]
U.S. Food and Drug Administration [FDA]
Cytochrome P450 (CYP) enzymes are membrane-bound hemeproteins that play a key role in metabolism of drugs and xenobiotics. Evaluation of the effect of chemicals on CYP isozymes is useful to minimize the adverse drug reactions and toxicities in drug development process. Tox21 chemicals were tested for their effect on CYP enzyme activities by using P450-Glo (TM) screening systems (Promega Corporation, Madison, WI). These systems provide a luminescent method containing proluciferin substrates and are converted to luciferin products by CYP isozymes. The luciferin products formed are detected with a luciferin detection reagent, and the amount of light produced is proportional to CYP activity. P450-Glo (TM) CYP1A2 screening system (Catalog. No. V9770) was used to detect the compounds that interfere in CYP1A2 activity. The positive control compound used for CYP1A2 assay is furafylline (Sigma-Aldrich, St. Louis, MO).
Tox21 Assay Protocol Summary:
Two ul of enzyme-substrate mix was dispensed into medium binding white/solid 1536-well plates (Greiner Bio-One North America Inc., Monroe, NC) using a BioRaptr Flying Reagent Dispenser (FRD, Beckman Coulter, Brea, CA). Compounds dissolved in DMSO and positive control (furafyllline) were transferred to the assay plates at 23 nl using a Pintool station (Wako, San Diego, CA). The assay plates were incubated at room temperature for 10 min. Then 2 ul of NADPH regeneration solution was added to each well of the assay plates using an FRD and incubated at room temperature for 1 h. The reaction was stopped by adding 4 ul of detection reagent using an FRD and after 20 min incubation at room temperature the luminescence signal was measured using a ViewLux plate reader (Perkin Elmer, Shelton, CT). Data were expressed as relative luminescence units.
% is set by controls: 0 for no effect and ±100 for the full control effect; potency is the fitted concentration of half-maximal effect.

Chain of Cytochrome P450 1A2 (Homo sapiens) (P05177 whole entry, looked up): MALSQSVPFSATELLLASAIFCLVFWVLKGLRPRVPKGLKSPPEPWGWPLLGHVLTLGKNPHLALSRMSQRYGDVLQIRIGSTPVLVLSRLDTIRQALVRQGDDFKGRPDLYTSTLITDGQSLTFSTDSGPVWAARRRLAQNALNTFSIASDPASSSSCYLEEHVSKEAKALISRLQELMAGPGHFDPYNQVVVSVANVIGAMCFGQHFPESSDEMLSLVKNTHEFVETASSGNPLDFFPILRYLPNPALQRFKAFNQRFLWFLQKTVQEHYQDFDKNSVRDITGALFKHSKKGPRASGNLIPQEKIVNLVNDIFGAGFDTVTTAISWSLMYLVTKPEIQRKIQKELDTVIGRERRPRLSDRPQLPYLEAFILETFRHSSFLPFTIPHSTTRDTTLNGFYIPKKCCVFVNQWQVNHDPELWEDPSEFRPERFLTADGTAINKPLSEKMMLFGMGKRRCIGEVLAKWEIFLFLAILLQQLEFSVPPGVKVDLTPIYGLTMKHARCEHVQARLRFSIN

Row | Structure (SMILES) | activity change, negative = inhibition | Potency
1 | O=NN1CCCCC1 | -4.39% | –
2 | CNC(=O)O/N=C(\C)SC | -19.8% | –
3 | CCCCN(CCCCO)N=O | -12.5% | –
4 | COC(=O)C(c1ccccc1)C1CCCCN1 (stereo not given) | -7.35% | –
5 | CCCSP(=O)(OCC)Oc1ccc(Br)cc1Cl (stereo not given) | – | 4.34 µM (active)
6 | ClCCOCOCCCl | 1.13% | –
7 | Cc1ccccc1CO[C@@H]1C[C@@]2(C(C)C)CC[C@]1(C)O2 | – | 20 µM (active)
8 | CCC(=O)c1ccccc1 | -12.2% | –
9 | ClCCCN1CCN(c2cccc(Cl)c2)CC1 | – | 15.5 µM (active)
10 | O=C(Nc1ccccc1)N(Cc1ccc(Cl)cc1)C1CCCC1 | – | 15.9 µM (active)
11 | CCN(CC)c1nc(C)cc(OP(=S)(OC)OC)n1 | – | 1.78 µM (active)
12 | O=C(O)c1cccc(Cl)c1 | – | 40 µM (active)
13 | [As]#[In] | -12% | –
14 | c1cc2c(c(N3CCNCC3)c1)OCCO2 | 3.45% [at 53 µM] | –
15 | CCCCOP(=O)(O)OCCCC | -22.3% | –
16 | O=C(O)c1ccc2[nH]cc(CCCCN3CC=C(c4ccccc4)CC3)c2c1 | -4.73% [at 53 µM] | –
17 | COCC(=O)N(c1c(C)cccc1C)N1CCOC1=O | -24.9% | –
18 | Cc1cc(C)nc(Nc2ccccc2)n1 | – | 6.33 µM (active)
19 | CNC(=O)Oc1c(C(C)(C)C)cc(C)cc1C(C)(C)C | -21.5% | –
20 | CC(CC(C#N)(c1ccccc1)c1ccccc1)N(C)C (stereo not given) | 0.0806% | –

Row | Structure (SMILES) | activity change, negative = inhibition | Potency
21 | Nc1n[nH]c(N)n1 | – | 64.4 µM (active)
22 | O=[N+]([O-])c1cccc2cccnc12 | – | 36.5 µM (active)
23 | COc1cc(OC)nc(Sc2cccc(Cl)c2C(=O)O)n1 | -17.1% | –
24 | N#CC(CCc1ccc(Cl)cc1)(Cn1cncn1)c1ccccc1 (stereo not given) | – | 31.7 µM (active)
25 | COP(N)(=S)Oc1ccccc1C(=O)OC(C)C (stereo not given) | – | 2 µM (active)
26 | CNC(=O)N(C)c1nc2ccccc2s1 | – | 2.52 µM (active)
27 | CCC/C(=N\OCC)C1=C(O)CC(CC(C)SCC)CC1=O (stereo not given) | – | 35.8 µM (active)
28 | CCOC(=O)C1(c2ccccc2)CCN(CCc2ccc(N)cc2)CC1 | -5.88% [at 53 µM] | –
29 | ClC(Cl)Br | -20.1% | –
30 | CN(N=O)C(N)=O | -19.8% | –
31 | COC(=O)c1ccccc1S(=O)(=O)NC(=O)N(C)c1nc(C)nc(OC)n1 | -18% | –
32 | CCc1cc2c(s1)-n1c(C)nnc1CN=C2c1ccccc1Cl | -9.6% [at 53 µM] | –
33 | CC(C)(C)OC(=O)c1ncn2c1[C@@H]1CCCN1C(=O)c1c(Br)cccc1-2 | -8.63% [at 53 µM] | –
34 | CC(C)(C)C(=O)C(Oc1ccc(Cl)cc1)n1cncn1 (stereo not given) | – | 35.5 µM (active)
35 | O=[N+]([O-])c1ccc2c3c(cccc13)CC2 | – | 2.24 µM (active)
36 | CN1CCN(C(=O)O[C@H]2c3nccnc3C(=O)N2c2ccc(Cl)cn2)CC1 | – | 27.5 µM (active)
37 | CC1(C)CON(Cc2ccccc2Cl)C1=O | – | 31.7 µM (active)
38 | CC1CN1P(=O)(N1CC1C)N1CC1C (stereo not given) | -14.3% | –
39 | COC(=O)c1ccccc1S(=O)(=O)NC(=O)Nc1nc(C)cc(C)n1 | -18.1% | –
40 | COP(=S)(OC)Oc1c(Cl)cc(C)cc1Cl | – | 8.94 µM (active)
